Assay results reported in the supplement of paper PMC10849652.
The full data set covers some 7,900 targets. This sample favours those with a hit. About 0.6% of all pairs of compound and target were hits. Values without a mark were called inactive.

Compound: C#Cc1cccc(Nc2ncnc3cc(OCCOC)c(OCCOC)cc23)c1 [erlotinib]
Experiment: log2 fold change, soluble protein after heating vs DMSO (PISA); higher = thermal stabilisation; K562 cells, 10 uM, 30 min; active = over 0.2 and 3.5 SD of the protein, either way, in both replicates (recomputed)
Method in brief: (§1)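 K562 cells at 2×10^6 cells/mL were exposed to 10 μM compound for 30 min, then aliquots were heated for 3 min across 48°C-58°C, pooled, and extracted in PBS containing 0.5% NP-40 at 4°C. The supernatant after 21,000xg for 90 min was taken as soluble protein and measured by TMTpro 16plex LC-MS/MS with channel sums equalised. Thermal stability is reported relative to control samples, with values from duplicates. Fold changes are given on a log2 scale.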

Sequence of UniProt Q92890 (Q92890 whole entry, looked up): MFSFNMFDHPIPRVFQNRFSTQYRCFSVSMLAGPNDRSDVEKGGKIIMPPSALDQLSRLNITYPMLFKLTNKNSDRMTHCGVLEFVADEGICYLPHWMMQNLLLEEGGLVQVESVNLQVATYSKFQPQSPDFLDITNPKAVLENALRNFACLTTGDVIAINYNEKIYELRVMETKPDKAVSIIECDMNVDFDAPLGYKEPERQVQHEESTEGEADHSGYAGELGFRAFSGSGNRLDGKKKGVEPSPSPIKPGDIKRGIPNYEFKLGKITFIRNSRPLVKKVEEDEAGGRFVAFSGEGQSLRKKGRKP
Sequence of UniProt Q96AJ9 (Q96AJ9 whole entry, looked up): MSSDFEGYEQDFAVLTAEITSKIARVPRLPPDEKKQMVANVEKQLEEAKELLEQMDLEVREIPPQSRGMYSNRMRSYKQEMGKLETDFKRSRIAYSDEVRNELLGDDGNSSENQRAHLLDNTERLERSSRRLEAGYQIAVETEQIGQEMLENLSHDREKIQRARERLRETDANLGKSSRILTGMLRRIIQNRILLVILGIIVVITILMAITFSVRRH
Sequence of UniProt Q9HAD4 (Q9HAD4 whole entry, looked up): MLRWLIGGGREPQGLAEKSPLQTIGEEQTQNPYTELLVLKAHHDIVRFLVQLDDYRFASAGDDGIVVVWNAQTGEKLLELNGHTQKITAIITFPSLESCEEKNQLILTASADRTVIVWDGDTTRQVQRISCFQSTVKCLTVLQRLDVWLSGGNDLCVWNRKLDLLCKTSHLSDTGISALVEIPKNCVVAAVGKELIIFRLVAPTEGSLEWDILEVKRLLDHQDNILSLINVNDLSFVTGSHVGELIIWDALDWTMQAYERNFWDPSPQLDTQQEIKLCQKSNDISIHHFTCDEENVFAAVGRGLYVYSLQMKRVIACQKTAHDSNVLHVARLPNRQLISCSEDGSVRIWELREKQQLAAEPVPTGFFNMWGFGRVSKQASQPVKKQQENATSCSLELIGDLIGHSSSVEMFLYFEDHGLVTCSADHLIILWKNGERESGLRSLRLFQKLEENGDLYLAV
Sequence of UniProt Q5VZI3 (Q5VZI3 whole entry, looked up): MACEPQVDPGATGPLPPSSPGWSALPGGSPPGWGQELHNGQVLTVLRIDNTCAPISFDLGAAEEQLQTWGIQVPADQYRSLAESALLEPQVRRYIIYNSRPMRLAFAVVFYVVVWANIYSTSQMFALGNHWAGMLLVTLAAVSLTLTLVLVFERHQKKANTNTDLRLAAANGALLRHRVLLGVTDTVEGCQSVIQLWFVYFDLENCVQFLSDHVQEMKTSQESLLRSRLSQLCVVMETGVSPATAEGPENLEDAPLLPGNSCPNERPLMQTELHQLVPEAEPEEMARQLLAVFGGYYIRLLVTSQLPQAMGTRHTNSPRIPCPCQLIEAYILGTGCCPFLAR
Sequence of UniProt Q5R3I4 (Q5R3I4 whole entry, looked up): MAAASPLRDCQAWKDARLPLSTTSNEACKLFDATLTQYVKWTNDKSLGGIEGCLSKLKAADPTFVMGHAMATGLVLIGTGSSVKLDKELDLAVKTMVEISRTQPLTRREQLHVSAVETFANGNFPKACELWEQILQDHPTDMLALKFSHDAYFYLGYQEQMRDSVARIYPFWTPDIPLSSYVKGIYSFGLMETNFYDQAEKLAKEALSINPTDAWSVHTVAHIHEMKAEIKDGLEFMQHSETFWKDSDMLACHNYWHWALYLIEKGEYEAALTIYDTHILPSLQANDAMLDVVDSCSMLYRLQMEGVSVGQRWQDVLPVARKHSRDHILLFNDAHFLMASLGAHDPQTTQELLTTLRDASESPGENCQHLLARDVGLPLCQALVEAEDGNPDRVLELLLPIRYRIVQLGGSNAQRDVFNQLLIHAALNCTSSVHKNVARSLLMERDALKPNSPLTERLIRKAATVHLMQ
Sequence of UniProt Q6ZXV5 (Q6ZXV5 whole entry, looked up): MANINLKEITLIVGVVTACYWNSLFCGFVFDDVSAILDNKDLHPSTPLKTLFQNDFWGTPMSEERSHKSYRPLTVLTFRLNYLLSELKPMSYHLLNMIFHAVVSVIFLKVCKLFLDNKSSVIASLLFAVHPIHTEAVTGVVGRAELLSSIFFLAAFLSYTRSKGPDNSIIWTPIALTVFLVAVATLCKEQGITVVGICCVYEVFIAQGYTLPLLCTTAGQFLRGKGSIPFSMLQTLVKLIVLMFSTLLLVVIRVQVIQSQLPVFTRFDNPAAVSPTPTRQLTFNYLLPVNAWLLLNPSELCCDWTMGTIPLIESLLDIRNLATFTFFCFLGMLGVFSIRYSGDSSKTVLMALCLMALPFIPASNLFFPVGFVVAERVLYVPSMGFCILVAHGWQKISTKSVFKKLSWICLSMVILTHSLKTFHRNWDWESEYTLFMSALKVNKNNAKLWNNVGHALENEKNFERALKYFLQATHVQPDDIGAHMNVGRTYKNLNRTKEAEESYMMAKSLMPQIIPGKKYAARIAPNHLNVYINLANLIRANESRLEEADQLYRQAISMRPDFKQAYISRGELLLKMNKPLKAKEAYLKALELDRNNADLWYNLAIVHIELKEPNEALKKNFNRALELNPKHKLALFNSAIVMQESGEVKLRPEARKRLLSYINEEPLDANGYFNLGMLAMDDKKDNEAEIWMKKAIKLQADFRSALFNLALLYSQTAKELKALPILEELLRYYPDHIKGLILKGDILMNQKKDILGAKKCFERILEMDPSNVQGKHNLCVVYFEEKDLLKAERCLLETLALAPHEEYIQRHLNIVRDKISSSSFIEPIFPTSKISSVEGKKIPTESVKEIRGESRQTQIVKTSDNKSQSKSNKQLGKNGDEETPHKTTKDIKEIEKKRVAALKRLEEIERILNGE
Sequence of UniProt Q86UV5 (Q86UV5 whole entry, looked up): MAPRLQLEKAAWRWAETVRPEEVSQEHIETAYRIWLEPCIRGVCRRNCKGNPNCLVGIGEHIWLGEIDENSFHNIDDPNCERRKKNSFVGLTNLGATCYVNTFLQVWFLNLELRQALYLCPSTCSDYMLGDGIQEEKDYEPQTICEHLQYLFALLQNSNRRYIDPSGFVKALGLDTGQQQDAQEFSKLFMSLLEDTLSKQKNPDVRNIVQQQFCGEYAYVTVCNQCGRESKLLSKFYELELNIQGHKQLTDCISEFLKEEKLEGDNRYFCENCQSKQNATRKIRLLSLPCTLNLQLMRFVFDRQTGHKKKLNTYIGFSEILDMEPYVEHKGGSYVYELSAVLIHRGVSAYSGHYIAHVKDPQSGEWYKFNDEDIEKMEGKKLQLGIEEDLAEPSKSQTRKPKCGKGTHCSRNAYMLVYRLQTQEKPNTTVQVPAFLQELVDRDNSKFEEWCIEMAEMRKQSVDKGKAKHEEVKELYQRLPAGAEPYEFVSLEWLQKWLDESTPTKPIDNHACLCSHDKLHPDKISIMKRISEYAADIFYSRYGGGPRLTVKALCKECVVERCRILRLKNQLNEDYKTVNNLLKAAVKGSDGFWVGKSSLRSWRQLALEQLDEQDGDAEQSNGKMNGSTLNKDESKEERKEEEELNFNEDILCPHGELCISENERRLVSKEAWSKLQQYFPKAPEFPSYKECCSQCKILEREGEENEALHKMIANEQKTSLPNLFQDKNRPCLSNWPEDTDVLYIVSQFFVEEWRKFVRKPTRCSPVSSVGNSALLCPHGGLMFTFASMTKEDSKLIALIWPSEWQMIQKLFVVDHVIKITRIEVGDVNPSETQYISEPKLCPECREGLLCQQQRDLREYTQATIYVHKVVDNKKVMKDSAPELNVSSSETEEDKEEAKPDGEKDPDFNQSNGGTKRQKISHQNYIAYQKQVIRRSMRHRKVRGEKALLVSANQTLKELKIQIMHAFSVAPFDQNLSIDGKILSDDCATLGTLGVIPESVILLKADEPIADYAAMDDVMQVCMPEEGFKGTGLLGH
Sequence of UniProt Q96K49 (Q96K49 whole entry, looked up): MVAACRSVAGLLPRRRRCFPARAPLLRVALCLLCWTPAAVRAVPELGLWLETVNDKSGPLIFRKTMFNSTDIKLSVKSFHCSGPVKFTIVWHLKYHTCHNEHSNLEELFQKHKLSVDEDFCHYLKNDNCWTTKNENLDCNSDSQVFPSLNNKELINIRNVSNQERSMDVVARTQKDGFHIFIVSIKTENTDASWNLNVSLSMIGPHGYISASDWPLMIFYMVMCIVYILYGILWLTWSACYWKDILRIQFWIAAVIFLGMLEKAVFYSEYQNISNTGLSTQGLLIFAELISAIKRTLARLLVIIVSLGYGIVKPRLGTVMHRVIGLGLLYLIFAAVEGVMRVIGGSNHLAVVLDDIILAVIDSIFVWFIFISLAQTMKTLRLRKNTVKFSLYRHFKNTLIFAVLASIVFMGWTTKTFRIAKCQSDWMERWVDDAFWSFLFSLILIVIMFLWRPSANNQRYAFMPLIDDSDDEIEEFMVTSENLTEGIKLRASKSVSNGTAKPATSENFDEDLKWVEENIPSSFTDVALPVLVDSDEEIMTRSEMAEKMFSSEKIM
Sequence of UniProt Q99816 (Q99816 whole entry, looked up): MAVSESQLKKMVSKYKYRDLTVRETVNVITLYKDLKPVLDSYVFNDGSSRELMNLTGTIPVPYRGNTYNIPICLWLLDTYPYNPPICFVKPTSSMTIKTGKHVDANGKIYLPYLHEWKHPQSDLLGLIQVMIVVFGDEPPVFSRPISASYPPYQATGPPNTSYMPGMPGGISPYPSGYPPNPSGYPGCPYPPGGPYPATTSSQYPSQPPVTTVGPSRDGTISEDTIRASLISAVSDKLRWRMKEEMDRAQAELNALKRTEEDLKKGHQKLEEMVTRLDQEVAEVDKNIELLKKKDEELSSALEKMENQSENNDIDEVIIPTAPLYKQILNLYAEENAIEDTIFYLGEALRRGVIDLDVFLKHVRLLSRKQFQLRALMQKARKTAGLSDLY
Sequence of UniProt O43396 (O43396 whole entry, looked up): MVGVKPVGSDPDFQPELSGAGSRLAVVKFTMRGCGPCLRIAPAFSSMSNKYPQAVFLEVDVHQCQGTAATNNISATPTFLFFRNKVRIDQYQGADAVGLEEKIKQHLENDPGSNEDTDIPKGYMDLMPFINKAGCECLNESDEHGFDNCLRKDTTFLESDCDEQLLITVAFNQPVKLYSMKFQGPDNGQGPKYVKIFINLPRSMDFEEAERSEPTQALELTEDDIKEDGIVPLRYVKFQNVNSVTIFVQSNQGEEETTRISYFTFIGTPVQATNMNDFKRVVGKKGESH

Target | log2 fold change
WDR61 (UniProt Q9GZS3) | 0.021
USP3 (UniProt Q9Y6I4) | 0.099
TOMM20 (UniProt Q15388) | 0.073
TNPO2 (UniProt O14787) | 0.075
VPS11 (UniProt Q9H270) | -0.041
TMEM87B (UniProt Q96K49) | 0.035
TRIP10 isoform 2 (UniProt Q15642) | -0.116
TTI1 (UniProt O43156) | -0.078
UFD1 isoform 1 (UniProt Q92890) | 0.001
TRAPPC13 isoform 5 (UniProt A5PLN9) | 0.133
VTI1A (UniProt Q96AJ9) | -0.07
VPS52 (UniProt Q8N1B4) | 0.019
TTC4 (UniProt O95801) | 0.094
TMTC3 (UniProt Q6ZXV5) | 0
XPO5 (UniProt Q9HAV4) | 0.011
UTP3 (UniProt Q9NQZ2) | -0.098
U2AF2 (UniProt P26368) | 0.012
TRAPPC2L (UniProt Q9UL33) | 0.193

Target | log2 fold change
USP14 (UniProt P54578) | -0.027
USP48 isoform 8 (UniProt Q86UV5) | 0.114
WDCP (UniProt Q9H6R7) | 0.083
TMEM223 (UniProt A0PJW6) | 0.005
TSC2 (UniProt P49815) | 0.276
TRAPPC8 (UniProt Q9Y2L5) | 0.024
VPS53 isoform 4 (UniProt Q5VIR6) | 0.06
USO1 isoform 2 (UniProt O60763) | -0.008
UCHL5 (UniProt Q9Y5K5) | -0.018
TMEM268 isoform 3 (UniProt Q5VZI3) | -0.161
UBE4A isoform 2 (UniProt Q14139) | 0.012
TRABD (UniProt Q9H4I3) | -0.057
TSG101 (UniProt Q99816) | 0.022
TMEM189-UBE2V1 (UniProt I3L0A0) | -0.014
WDR41 (UniProt Q9HAD4) | 0.039
TXNL1 (UniProt O43396) | -0.012
UGDH (UniProt O60701) | 0.004
TTC38 (UniProt Q5R3I4) | 0.749 (active)

Compound: C/C(=N\NC(=O)C1=CC(=CC=C1)S(=O)(=O)N2CCOCC2)/C3=C(C=CC(=C3)Cl)O
Experiment: as above
Method in brief: as §1

Target | log2 fold change
WDR61 (UniProt Q9GZS3) | 0.066
USP3 (UniProt Q9Y6I4) | 0.114
TOMM20 (UniProt Q15388) | -0.01
TNPO2 (UniProt O14787) | 0.115
VPS11 (UniProt Q9H270) | 0.099
TMEM87B (UniProt Q96K49) | 0.059
TRIP10 isoform 2 (UniProt Q15642) | -0.002
TTI1 (UniProt O43156) | 0.115
UFD1 isoform 1 (UniProt Q92890) | 0.019
TRAPPC13 isoform 5 (UniProt A5PLN9) | 0.047
VTI1A (UniProt Q96AJ9) | 0.026
VPS52 (UniProt Q8N1B4) | 0.048
TTC4 (UniProt O95801) | 0.081
TMTC3 (UniProt Q6ZXV5) | 0
XPO5 (UniProt Q9HAV4) | 0.103
UTP3 (UniProt Q9NQZ2) | -0.076
U2AF2 (UniProt P26368) | 0.045
TRAPPC2L (UniProt Q9UL33) | 0.062

Target | log2 fold change
USP14 (UniProt P54578) | 0.03
USP48 isoform 8 (UniProt Q86UV5) | 0.186
WDCP (UniProt Q9H6R7) | -0.003
TMEM223 (UniProt A0PJW6) | 0.052
TSC2 (UniProt P49815) | -0.047
TRAPPC8 (UniProt Q9Y2L5) | 0.118
VPS53 isoform 4 (UniProt Q5VIR6) | 0.094
USO1 isoform 2 (UniProt O60763) | 0.046
UCHL5 (UniProt Q9Y5K5) | 0.094
TMEM268 isoform 3 (UniProt Q5VZI3) | 0.061
UBE4A isoform 2 (UniProt Q14139) | 0.148
TRABD (UniProt Q9H4I3) | -0.023
TSG101 (UniProt Q99816) | 0.054
TMEM189-UBE2V1 (UniProt I3L0A0) | 0.025
WDR41 (UniProt Q9HAD4) | 0.038
TXNL1 (UniProt O43396) | 0.096
UGDH (UniProt O60701) | 0.134
TTC38 (UniProt Q5R3I4) | 0.032
